The results in this text go back to PubChem BioAssay (Tox21).

Results filed as inconclusive are left out. Activity calls are given as the source filed them. The call rests on the fitted dose curve; in most records, active means well fitted activation curve with a large enough effect in the repeat runs; inconclusive means weak or mixed curves; inactive means no such curve, though single readings can be large or run the other way.
On the % scale 0 is the no-effect control and ±100 the full control effect; potency means the concentration at half of the fitted maximal effect.

Nuclear receptor subfamily 1 group I member 2 (Homo sapiens), sequence (O75469 whole entry, looked up): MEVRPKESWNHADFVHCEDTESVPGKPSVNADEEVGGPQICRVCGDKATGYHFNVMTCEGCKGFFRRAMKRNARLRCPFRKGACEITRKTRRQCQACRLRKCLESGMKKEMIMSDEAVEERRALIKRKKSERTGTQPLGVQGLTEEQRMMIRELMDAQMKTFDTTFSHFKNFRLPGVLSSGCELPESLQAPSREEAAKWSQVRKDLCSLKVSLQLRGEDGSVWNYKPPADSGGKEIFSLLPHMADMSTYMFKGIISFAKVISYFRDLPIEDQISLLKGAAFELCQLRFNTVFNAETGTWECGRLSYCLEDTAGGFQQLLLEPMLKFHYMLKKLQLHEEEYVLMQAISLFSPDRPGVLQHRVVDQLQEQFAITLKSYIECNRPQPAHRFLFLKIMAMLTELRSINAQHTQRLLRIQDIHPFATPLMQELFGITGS

This test addresses Nuclear receptor subfamily 1 group I member 2 (Homo sapiens) (UniProt O75469). Kind of test: Human pregnane X receptor (PXR) small molecule agonists, qHTS assay (AID 1346982). Further: nearly all actives have a fitted effect of over 35% in size. Particulars: PXR-Luc HepG2, CYP3A4 luciferase reporter, 24 h; series mostly up to 92.4 µM; activation: at the top concentration. The text has this:
National Center for Advancing Translational Sciences [NCATS]
NIH Chemical Genomics Center [NCGC]
U.S. Environmental Protection Agency [EPA]
National Institutes of Environmental Health Sciences [NIEHS]
National Toxicology Program [NTP]
The human pregnane X receptor (hPXR) regulates the expression of several drug metabolizing enzymes and induction of these proteins is a major mechanism for developing drug resistance in cancer. One such key enzyme catalyzing the drug metabolism is cytochrome P450 3A4 (CYP3A4). Changes in CYP3A4 expression affect drug metabolism, thereby reducing the therapeutic efficacy and altering toxicological response to a drug and which finally causes adverse drug interaction. To screen Tox21 libraries for compounds that activate hPXR-mediated CYP3A4 gene expression, PXR-Luc HepG2 cells were used.
PXR-Luc HepG2 cells were dispensed at 2,000 per well in 5uL of assay medium containing 5% charcoal-stripped FBS into white solid bottom 1536-well plates (Corning Life Sciences, Corning, NY) using a Multidrop Combi (Thermo Scientific, Waltham, MA) dispenser. The assay plates were incubated at 37 C and 5% CO2 for 5hr, and then 23nL of compounds dissolved in DMSO and positive control were transferred using a Pintool station (Wako, San Diego, CA). The assay plates were incubated at 37C and 5% CO2 for 24hr. For luciferase read, 4uL of ONE-Glo reagent (Promega Corporation, Madison, WI) was added to each well of the assay plates using Flying Reagent Dispenser (FRD, Aurora Discovery, San Diego, CA) and incubated the assay plates at room temperature for 30min. The luminescence signal was quantified using a ViewLux plate reader (Perkin Elmer, Shelton, CT).
For orientation: In qHTS, concentration-response curves come from the screen itself.
As for `O=C1CCC(=O)O1`, the “activation” value was 11.5% (inactive). `CCC(C)c1cc(C(C)(C)C)c(O)c(C(C)(C)C)c1` (stereo not given): the Potency is 47.6 µM (active). As for `CCCn1cnc2c1c(=O)n(CCCCC(C)=O)c(=O)n2C`, the “activation” value is 6.42% [at 42.5 µM] (inactive).

Consider `COc1cccc(N(C)C(=S)Oc2ccc3c(c2)CCCC3)n1`, for which the Potency was 8.41 µM (active). For the compound `Nc1c(CC(=O)O)cccc1C(=O)c1ccc(Br)cc1`, the “activation” value is -4.01% [at 42.5 µM] (inactive).

For `CCCCCCCCO[C@@H]1O[C@H](CO)[C@@H](O)[C@H](O)[C@H]1O`, the “activation” value was 4.68% (inactive).

As to `COc1ccc(C)cc1[N+](=O)[O-]`, the “activation” value was -2.73% (inactive). Regarding `O=C1CCCCCCCCCCCC(=O)OCCO1`, the “activation” value is -25.8% (inactive).

For `CCCCC`, the Potency is 53.6 µM (active). The same measure, in the same setting: for `O=C(c1ccc(F)cc1)C1CCN(CCn2c(=S)[nH]c3ccccc3c2=O)CC1` the value was 10.6 µM (active). Regarding `O=C(O)CNCC(=O)O`, the activation is -2.51% [at 8.39 µM] (inactive). On the same count and under the same terms, the figure for `O=C(O)C1(C(=O)O)CCC1.[NH2-].[NH2-].[Pt+2]` is -9.54% [at 42.5 µM] (inactive); for `C=CCOC(=O)CCC1CCCCC1` it is 4.92% (inactive). As to `CC1=CCCC(C)(C)C12CCC(C)O2` (stereo not given), the Potency is 54.5 µM (active). `Cc1cc(C(=O)O)ccc1[N+](=O)[O-]`: the “activation” value is 1.59% (inactive). Same read-out and setting: the figure for `Cc1cccc(C)c1NC(=O)CN(CC(=O)O)CC(=O)O` is -5.05% [at 42.5 µM] (inactive). Consider `CCN(CC)CCOC(=O)C(c1ccccc1)C1CCCCC1` (stereo not given), for which the Potency is 13.3 µM (active). For the compound `CC[N+]1(CC)CCC(=C(c2ccccc2)c2ccccc2)C1C` (stereo not given), the “activation” value was 0.438% [at 42.5 µM] (inactive). As for `CCCCCCCN`, the “activation” value is 12.3% (inactive). Consider `O=C(O)C(S)C(S)C(=O)O` (stereo not given), for which the “activation” value is -7.56% [at 42.5 µM] (inactive). As for `CC1OC(=O)C(C)OC1=O` (stereo not given), the “activation” value is 2.11% (inactive).

Turning to `CCCCCCc1ccc(-c2ccc(C#N)cc2)cc1`, the “activation” value is 7.77% (inactive).

Consider `CNCCCN1c2ccccc2CCc2ccccc21`, for which the “activation” value was -7.44% [at 42.5 µM] (inactive).

As for `CCOc1ccc(N)c([N+](=O)[O-])c1`, the “activation” value is 20.2% (inactive).

Regarding `Nc1ccc(S(=O)(=O)Nc2ccccc2)cc1`, the “activation” value was -3.64% [at 42.5 µM] (inactive). The same measure, in the same setting: the figure for `CCCCC(CC)COC(=O)CCCCCCCCC(=O)OCC(CC)CCCC` (stereo not given) is -0.0618% (inactive); for `O=C1OC(=O)C2C3C=CC(C3)C12` (stereo not given) it is -1.72% (inactive). Regarding `Cc1cccc(C)c1OCC(=O)N[C@@H](Cc1ccccc1)[C@@H](O)C[C@H](Cc1ccccc1)NC(=O)[C@H](C(C)C)N1CCCNC1=O`, the Potency was 29.8 µM (active). As for `O=P(O)(OCc1ccccc1)OCc1ccccc1`, the “activation” value is -1.21% (inactive). In the case of `CCOC(=O)C1=C[C@]2(CC)CCCN3CCc4c(n1c1ccccc41)[C@@H]32`, the Potency was 2.37 µM (active). `CNC(=O)CN(CCN(CCN(CC(=O)[O-])CC(=O)NC)CC(=O)[O-])CC(=O)[O-].O.[Gd+3]`: the “activation” value was -13.1% [at 42.5 µM] (inactive). On the same count and under the same terms, for `C/C=C(/C(=C/C)c1ccc(OC(C)=O)cc1)c1ccc(OC(C)=O)cc1` the value was 21.7% [at 42.5 µM] (inactive); for `N=c1ccn2c(n1)O[C@H]1[C@H](O)[C@@H](CO)O[C@H]12`, 9.68% (inactive); for `CCCCCCCCCCCCCCOS(=O)(=O)O`, -0.162% (inactive). Same read-out and setting: for `CCOc1ccc(N=Nc2ccc(/C=C/c3ccc(N=Nc4ccc(OCC)cc4)cc3S(=O)(=O)O)c(S(=O)(=O)O)c2)cc1` the value was 1.14% (inactive); for `NC(N)=NCCC[C@H](N)C(=O)O`, -5.55% [at 8.39 µM] (inactive). The same measure, in the same setting: the figure for `C=CC1CC2C=CC1C2` (stereo not given) is 1.7% (inactive).

`O=C(Nc1ccc(S(=O)(=O)N2CCOCC2)cc1)c1cc(Cl)ccc1NS(=O)(=O)c1ccc(Cl)s1`: the Potency is 9.44 µM (active).

In the case of `Nc1cccc(S(=O)(=O)c2cccc(N)c2)c1`, the “activation” value was 10% (inactive). `CCN(CC)c1ccc2c(-c3ccccc3C(=O)O)c3ccc(=[N+](CC)CC)cc-3oc2c1`: the Potency is 24.3 µM (active).
